The list is not random: actives were taken first. Their share in the collection is about 5.7%.
Myeloid diff 2 = myeloid differentiation induction; ER-HoxA9 myeloid progenitors, lysozyme-GFP differentiation, flow cytometry; calls only at 10 µM; 360,000 tested, 1% active; AID 624256;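 active = normalized GFP-positive differentiation at or above the plate's own cutoff, the solvent-only control mean plus 3 SD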;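 also: cells exposed to compound for four days before flow analysis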
FAS-TE inh = FAS thioesterase (human) inhibition | P49327 | recombinant FAS-TE, OMFH fluorogenic substrate, fluorescence endpoint | inhibition, % at 15 µM | 360,000 tested, 0.67% active | AID 602261;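 active = compounds whose normalised, plate-corrected inhibition of enzyme fluorescence in the single-dose primary screen is 50% or more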;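 also: 0% = DMSO with enzyme and 100% = substrate without enzyme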
MPTP inh = blocks calcium-induced mitochondrial swelling; isolated mouse mitochondria, Ca2+ swelling absorbance, 30 min; inhibition, % at 10 µM; 360,000 tested, 1.4% active; AID 602449;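 active = inhibition of 50% or more, scaled per plate between neutral and stimulator controls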;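 also: 0% = DMSO wells given calcium and 100% = 1 mM EGTA wells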
NR3A LBD binder = modulators (binders) of human NR3A ligand-binding domain. 340,000 tested, 2.5% active. NR3A LBD differential scanning fluorimetry, Tm shift; 0% = protein alone, 100% = glycine-bound protein. Tm shift relative to glycine control, % at 25 µM;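 active = melting temperature shift of at least 10% of the positive control shift, at one fixed dose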
rCAG binder = r(CAG) repeat RNA binding; TO-PRO-1 dye displacement fluorescence; inhibition, % at 3 µM; 370,000 tested, 1.3% active; AID 651821;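 active = inhibition above the plate cutoff, the mean of all test compounds on that plate plus 3 SD, cut at about 35% in these data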;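 also: 0% = DMSO alone and 100% = 100 µM mitoxantrone as full dye displacement; higher means more dye released from RNA so lower well fluorescence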
Myeloid diff = myeloid differentiation induction; shares compounds with Myeloid diff 2; ER-HoxA9 myeloid progenitors, GFP/Mac1 double-positive flow; calls only; 2,300 tested, 2% active; AID 651706;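 active = share of green or green-and-red cells above 9 and 9% in run 1 or 4 and 3% in run 2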
GFP autofluor = counter-screen for myeloid differentiation promoters: compound fluorescence. ER-HoxA9 myeloid progenitors, no estrogen, GFP autofluorescence flow cytometry; vehicle wells 0%, positive control 100%. fluorescence response, % (test concentration not listed). 2,300 tested, 7.4% active. shares compounds with Myeloid diff 2;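 active = over 5% cells positive for green fluorescent reporter, or over 2% positive for both it and APC stain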;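 also: range taken on the double positive population between DMSO and positive control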
* marks the source's active call; other numbers are inactive results; i = inactive; . = no result shown; + = active, no number.

SMILES | Myeloid diff 2 | FAS-TE inh | MPTP inh | NR3A LBD binder | rCAG binder | Myeloid diff | GFP autofluor
COc1ccccc1/C=C(/C(=O)OCC(N)=O)c1ccccc1 | i | -5 | 2 | 0 | -3 | . | .
COc1ccccc1OCc1nnc(SCCN2CCOCC2)o1 | i | -3 | -1 | -2 | -6 | i | 0
Nc1nc2c(ncn2[C@@H]2O[C@H](C(=O)NCC3CCCCC3)[C@@H](O)[C@H]2O)c(=O)[nH]1 | . | . | . | . | 3 | . | .
COc1cccc(C(=O)NC(=S)Nc2ccc3c4c(cccc24)CC3)c1 | + | 15 | 1 | -15 | 14 | i | 1
COc1ccc(CNC(=O)C2CCCN(c3nc4ccccc4o3)C2)cc1 (configuration not stated) | . | . | . | . | 2 | . | .
CCCCNc1ccc2c(c1)OC[C@H](CC(C)C)NS2(=O)=O | . | . | . | . | 1 | . | .
O=C(CCSc1nnc2scc(-c3ccccc3)n12)NCc1ccc2c(c1)OCO2 | i | -2 | 3 | -1 | -3 | i | 0
Cc1ccc(C(=O)C[n+]2cccc3ccccc32)cc1 | + | -22 | -1 | 0 | 5 | i | 1
COc1ccc(OCC(O)CNC(C)c2ccccc2)cc1 (configuration not stated) | i | -2 | 0 | 1 | -2 | . | .
N#CC1=C(SCC(=O)c2cc3ccccc3oc2=O)NC(=O)C(C#N)C12CCCC2 (configuration not stated) | i | 0 | 1 | 6 | 35 | i | 0
CC(=O)c1c(NC(=O)c2ccccc2)[nH]c(-c2ccccc2)nc1=S | + | -5 | -2 | -1 | 6 | i | 4.9*
COc1ccccc1CCn1cnc(-c2ccc(OC)c(OC)c2)c1C(C)C | i | 7 | 0 | . | 0 | i | 0
CN(C)S(=O)(=O)c1cccc(NC(=O)COC(=O)CCc2nc3ccccc3s2)c1 | i | 0 | -1 | 7 | 3 | i | 2
Cc1noc(C)c1NC(=O)Nc1ccc2c(c1)C(=O)N([C@H](C)CO)C[C@H](C)[C@@H](CN(C)S(=O)(=O)c1ccccc1)O2 | i | -7 | -2 | -4 | -6 | . | .
Cc1ccccc1NC(=O)NC1CCCCCCC1 | i | -1 | 0 | -2 | -4 | . | .
CC(C)c1cccc(C(C)C)c1NC(=O)c1ccc(-c2cc(Cl)ccc2Cl)o1 | i | 7 | -1 | . | 2 | . | .
COC(=O)[C@]1(Cc2ccccc2)N[C@H](CN(C)C(=O)Nc2ccc(C(F)(F)F)cc2)[C@@H]2C(=O)N(C)C(=O)[C@@H]21 | i | 5 | 1 | -2 | 0 | . | .
O=S1(=O)N=C(N2CCN(Cc3ccccc3)CC2)c2ccccc21 | + | 0 | -2 | -2 | 5 | i | 0
Cc1cc(O)c(-c2cc(C(=O)Nc3sc4c(c3C(=O)NCc3ccco3)CCC4)[nH]n2)cc1C | i | 7 | 4 | 7 | 8 | . | .
COc1cc(CC(=O)OCC(=O)NCc2ccco2)cc(OC)c1OC | + | -5 | -3 | 1 | 6 | i | 0
COc1ccc(-c2nc(N)ncc2Oc2ccccc2Br)c(O)c1 | + | 10 | 3 | -3 | 6 | i | 0
O=C(Nc1cccc2ccccc12)C1CCN(C(=O)Cc2ccccc2)CC1 | . | 4 | -3 | 0 | 1 | i | 0
Cc1ccc2nc(SCC(=O)Nc3cccc(S(=O)(=O)NC4=NCCCCC4)c3)[nH]c2c1 | i | -2 | 3 | 1 | 3 | i | 96*
COc1ccc(/C=C/C(=O)NC2CCCCCCC2)cc1S(=O)(=O)N1CCOCC1 | i | 0 | 0 | -4 | 2 | i | 0
O=C(NC1CCN(Cc2ccccc2)CC1)C1CCCN(c2nnc(-n3cccc3)s2)C1 (configuration not stated) | i | -2 | 1 | -1 | 0 | i | 0
SMILES | Myeloid diff 2 | FAS-TE inh | MPTP inh | NR3A LBD binder | rCAG binder | Myeloid diff | GFP autofluor
Cc1ccccc1NC(=O)c1sc2nc[nH]c(=O)c2c1C | i | -9 | 2 | 2 | 1 | i | 0
CC(C)N1CCCCC(NC(=O)c2ccccc2)C1=O (configuration not stated) | . | . | . | . | 1 | . | .
Cc1cc(C)nc(NCc2ccc(Cl)cc2)n1 | i | 3 | -1 | 0 | -3 | . | .
Cc1csc(SCc2nnc(-c3ccccc3Br)o2)n1 | i | -5 | 0 | . | -1 | i | 0
CCOC(=O)[C@]12CCCCC/C=C\1N(CCc1ccc(Cl)cc1)C(=O)[C@H]2CC(=O)NCc1cccs1 | . | . | . | . | 9 | . | .
C=CCN1C(=O)S/C(=C/c2ccsc2)C1=O | i | 0 | 1 | 2 | -1 | . | .
CC1(C(=O)Nc2ccccc2)CCN1C(=O)Cc1ccc(-c2ccccc2)cc1 (configuration not stated) | i | 22 | 8 | . | 2 | . | .
O=C(Nc1ccccc1O)c1ccc(NS(=O)(=O)c2cccc3cccnc23)cc1 | i | 4 | -1 | 20* | 17 | i | 0
COc1cccc(C(=O)COC(=O)C(C)N2C(=O)c3ccccc3C2=O)c1 (configuration not stated) | i | 7 | 1 | 14* | -6 | i | 0
CCc1nnc(NC(=O)CSc2nc3[nH]c(=O)cc(O)c3s2)s1 | i | -6 | 1 | -2 | 23 | . | .
COc1cccc(-c2ccc(NC(=O)C3CCCN(Cc4cccc(C)n4)C3)cc2)c1 (configuration not stated) | i | 6 | -1 | . | 0 | i | 0
CCc1ccc2c(c1)cc(CN(C(=S)Nc1ccccc1C)C1CC1)c1nnnn12 | i | 2 | 3 | 0 | 0 | i | 0
Cc1ccc(S(=O)(=O)CCC(=O)OCC(=O)NC(C)c2ccc(F)cc2)cc1 (configuration not stated) | i | -3 | 0 | 0 | -6 | . | .
O=C(Nc1ncccn1)c1cc(-c2ccc(F)cc2)nc2ccccc12 | i | 0 | 0 | -1 | -2 | . | .
COc1cc(C(=O)OC(C)C(=O)N2CCCC2)cc2c1OCCO2 (configuration not stated) | i | -5 | 0 | -2 | -1 | i | 0
O=C(COc1ccccc1)NCC(=O)N1CCCC(C(F)(F)F)C1 (configuration not stated) | i | 10 | -1 | 0 | -4 | . | .
Cc1cccc(Cn2ncc(Cl)c(Cl)c2=O)c1 | i | 2 | 0 | 1 | -3 | i | 0
C[C@@H]1CCCCO[C@H](CN(C)C(=O)C2CCCCC2)[C@@H](C)CN([C@H](C)CO)C(=O)c2cc(N(C)C)ccc2O1 | i | -8 | -3 | . | 1 | i | 0
COc1ccc(COc2ccsc2C(=O)Nc2ccc(Cl)cc2)cc1 | i | 16 | 3 | -4 | 4 | i | 0
CN(C)c1cccc(N(C)C)c1CNC(=O)NC(=O)c1c(F)cccc1F | i | 6 | -3 | -1 | -10 | . | .
CCN(CC(=O)Nc1ccc(NC(C)=O)cc1)C(=O)c1cc(-c2ccccc2Cl)nc2ccccc12 | i | -1 | 0 | -22 | 7 | . | .

Screening data deposited in PubChem by several laboratories.
